# Experimental data as given in PubChem BioAssay (Tox21).
# Inconclusive results are not listed. Values without a mark were called inactive. Calls come from the whole dose curve; as a rule, active = well fitted inhibition curve with a large enough effect in the signal ratio in the repeat runs (not every such curve was filed as active); inconclusive = weak or mixed curves, or effect the other way; inactive = flat fitted curve, though single readings scatter; the % refers to the signal ratio.
# Assay: cAMP Responsive Elements (CRE) small molecule antagonists, cell-based qHTS assay (AID 1963591)
# Details: CRE-bla HEK293T, beta-lactamase FRET ratio; series mostly up to 92.4 µM; activity change, negative = inhibition: at the top concentration
# Source text: U.S. Tox21 Program National Center for Advancing Translational Sciences [NCATS] Division of Preclinical Innovation [DPI] U.S. Environmental Protection Agency [EPA] National Institutes of Environmental Health Sciences [NIEHS] National Toxicology Program [NTP] U.S. Food and Drug Administration [FDA] Tox21 Assay Overview: CREB (cyclic-AMP Responsive Element Binding Protein) is a cellular transcription factor. It binds to certain DNA sequences called cAMP Responsive Elements (CRE) and regulates the transcription of the genes. […] This cell line can be used to find agonists/antagonists of the cyclic AMP signaling pathway. The activation of the report gene under culture conditions can be detected by fluorescence intensity. This cell line has been used to screen the Tox21 10K compound library to […].
# Tox21 Assay Protocol Summary: CRE-bla Hek 293T cells were suspended in assay medium (DMEM containing 10% dialyzed FBS, 0.1 mM NEAA, 1 mM sodium pyruvate and 25 mM HEPES) and dispensed at 2,000 cells/4 uL /well into 1536-well black wall/clear bottom plates using a Multidrop Combi (ThermoFisher Scientific, Waltham, MA) dispenser. After the assay plates were incubated at 37 C/5% CO2 for 18 hrs, 23 nL of compounds dissolved in DMSO, positive controls or DMSO only was transferred to the assay plate by a pintool workstation (Kalypsys, San Diego, CA), followed by addition of 1 […] uL of 1.25uM NKH477 (0.25 uM as final concentration) in assay medium using a Flying Reagent Dispenser (Aurora Discovery, San Diego, CA). The plates were incubated at 37 C and 5% CO2 for 3 hrs. Then 1 uL of LiveBLAzer B/G FRET substrate (Invitrogen, Carlsbad, CA) was added to each well using Bioraptr Flying Reagent Dispenser (FRD, Aurora Discovery, San Diego, CA). The plates were incubated at room temperature for 2 h.
# % is set by controls: 0 for no effect and ±100 for the full control effect.
row,SMILES,"activity change, negative = inhibition"
1,CC(C)(C)c1cc(CCC(=O)OCC(COC(=O)CCc2cc(C(C)(C)C)c(O)c(C(C)(C)C)c2)(COC(=O)CCc2cc(C(C)(C)C)c(O)c(C(C)(C)C)c2)COC(=O)CCc2cc(C(C)(C)C)c(O)c(C(C)(C)C)c2)cc(C(C)(C)C)c1O,-0.775% [at 42.4 µM]
2,CCN(Cc1ccncc1)C(=O)C(CO)c1ccccc1 (stereo not given),-5.89% [at 42.4 µM]
3,O=C1CCCCCO1,-5.11%
4,ClCCOCCOCCCl,-0.735%
5,CN(C)CC/C=C1\c2ccccc2Sc2ccc(Cl)cc21,-19.6% [at 42.4 µM]
6,Nc1ccc2ccccc2c1S(=O)(=O)O,6.89%
7,CC(C)(C)c1cc(O)c(C(C)(C)C)cc1O,13.1%
8,C[C@@H](CN(C)C)CN1c2ccccc2Sc2ccccc21,-8.1% [at 42.4 µM]
9,CN(C)C(=O)COC(=O)Cc1ccc(OC(=O)c2ccc(N=C(N)N)cc2)cc1,3.45% [at 42.4 µM]
10,CC(C)(C)Cl,-0.526%
11,CC(C)C(O)(c1ccc(OC(F)(F)F)cc1)c1cncnc1 (stereo not given),13.3%
12,CCc1ccccc1,4.83%
13,C[C@H](NC(CCc1ccccc1)C(=O)O)C(=O)N1CCC[C@H]1C(=O)O (stereo not given in full),-1.28% [at 42.4 µM]
14,NCCCC(O)(P(=O)(O)O)P(=O)(O)O,-4.91% [at 42.4 µM]
15,CC(C)(Cc1c[nH]c2ccccc12)NCC(O)COc1ccccc1C#N (stereo not given),5.76% [at 42.4 µM]
16,CC[N+](CC)(CC)CCOc1ccc(/C=C/c2ccccc2)cc1,-6.38% [at 42.4 µM]
17,Cc1ccc([N+](=O)[O-])c(N)c1,0.396%
18,NCCNC(=O)c1ccc(Cl)cn1,-1.63% [at 42.4 µM]
19,c1ccc2sc(SN(C3CCCCC3)C3CCCCC3)nc2c1,2.98%
20,CC(C)(C)C1CCCCC1=O (stereo not given),-0.122%

row,SMILES,"activity change, negative = inhibition"
1,C[C@]12C(=O)OC(=O)[C@H]1[C@H]1C=C[C@@H]2C1,7.59%
2,Nc1nc2ccc(OC(F)(F)F)cc2s1,8.47% [at 42.4 µM]
3,O=C(O)c1ccc2cc(C(=O)O)ccc2c1,1.49%
4,COC(=O)NCCC[Si](OC)(OC)OC,-8.25%
5,CCCCCCCCCCCCCOC(=O)CCSCCC(=O)OCCCCCCCCCCCCC,-14% [at 18.9 µM]
6,FB(F)F,-11.7%
7,CN(C)c1ccc(O)c2c1C[C@H]1C[C@H]3[C@H](N(C)C)C(=O)C(C(N)=O)=C(O)[C@@]3(O)C(=O)C1=C2O,-15.8%
8,O=C(O)c1ccc(S(=O)(=O)O)cc1C(=O)O,-9.57%
9,CCCOC(=O)CC,-5.41%
10,Cc1c(Cl)cccc1Cl,-0.282%
11,C[C@@H]1C[C@H]2[C@@H]3C[C@H](F)C4=CC(=O)C=C[C@]4(C)[C@@]3(F)[C@@H](O)C[C@]2(C)[C@@]1(O)C(=O)CO,-0.219% [at 42.4 µM]
12,O=C1c2ccccc2C(=O)c2c1ccc(O)c2O,-5.28% [at 42.4 µM]
13,Brc1c2ccccc2c(Br)c2ccccc12,2.05% [at 8.39 µM]
14,CC(=O)OC(C)C[N+](C)(C)C (stereo not given),0.958% [at 42.4 µM]
15,CC(C)=CC(C)(C)C,-1.24%
16,CC1(C)SC(C)(C)SC(C)(C)S1,-4.52%
17,Cc1nnc(SCC2=C(C(=O)O)N3C(=O)[C@@H](NC(=O)Cn4cnnn4)[C@H]3SC2)s1,2.42% [at 42.4 µM]
18,CC1=CC=C(C(C)C)CC1,3.08%
19,O=C(/C=C/c1ccc(O)c(O)c1)O[C@@H]1C[C@@](OC(=O)/C=C/c2ccc(O)c(O)c2)(C(=O)O)C[C@@H](O)[C@@H]1O,-4.55% [at 42.4 µM]
20,CC(C)(O)c1ccc(C(C)(C)O)cc1,-0.287%
